# Measurements from PubChem BioAssay AID1508601 (ICCB-Longwood Screening Facility, Harvard Medical School, 2020).
# Hit rate of the full screen: of about 5,700 compounds, about 85 (1%) were called active. Cut-off read from the data, not from the text of the source: active = p53-positive nuclei above about 36% (passing the limit was not always enough); inactive = the rest. The full list was thinned out, with actives kept by preference.
# Experiments:
# [1] = p53 stabilisation in HPV-positive human cells, imaging, p53-positive nuclei imaging, 24 h, 48 h (AID 1508601); conditions: 24/48 h
# [2] = target: Cellular tumor antigen p53 (Homo sapiens) (UniProt P04637); experiment: as above; conditions: 24/48 h, stronger effect = higher value
# [3] = measured here: cell number at 24 h, Library stock concentration: 10 mM
# [4] = measured here: cell number at 48 h, Library stock concentration: 10 mM
# [5] = Library stock concentration: 10 mM
# [6] = measured here: p53 positive nuclei at 24 h, Library stock concentration: 10 mM
# [7] = measured here: cell number at 24 h, Library stock concentration: 3.33 mM
# [8] = measured here: cell number at 48 h, Library stock concentration: 3.33 mM
# [9] = Library stock concentration: 3.33 mM
# [10] = measured here: p53 positive nuclei at 24 h, Library stock concentration: 3.33 mM
# [11] = measured here: cell number at 24 h, concentration not given here
# [12] = measured here: cell number at 48 h, concentration not given here
# [13] = measured here: p53 positive nuclei at 24 h, concentration not given here
# [14] = measured here: cell number at 24 h, Library stock concentration: 80 uM
# [15] = measured here: cell number at 24 h, Library stock concentration: 400 uM
# [16] = measured here: cell number at 24 h, Library stock concentration: 2 mM
# [17] = measured here: cell number at 48 h, Library stock concentration: 80 uM
# [18] = measured here: cell number at 48 h, Library stock concentration: 400 uM
# [19] = measured here: cell number at 48 h, Library stock concentration: 2 mM
# [20] = Library stock concentration: 80 uM
# [21] = Library stock concentration: 400 uM
# [22] = Library stock concentration: 2 mM
# [23] = measured here: p53 positive nuclei at 24 h, Library stock concentration: 80 uM
# [24] = measured here: p53 positive nuclei at 24 h, Library stock concentration: 400 uM
# [25] = measured here: p53 positive nuclei at 24 h, Library stock concentration: 2 mM
# Cellular tumor antigen p53 (Homo sapiens), sequence (P04637 whole entry, looked up): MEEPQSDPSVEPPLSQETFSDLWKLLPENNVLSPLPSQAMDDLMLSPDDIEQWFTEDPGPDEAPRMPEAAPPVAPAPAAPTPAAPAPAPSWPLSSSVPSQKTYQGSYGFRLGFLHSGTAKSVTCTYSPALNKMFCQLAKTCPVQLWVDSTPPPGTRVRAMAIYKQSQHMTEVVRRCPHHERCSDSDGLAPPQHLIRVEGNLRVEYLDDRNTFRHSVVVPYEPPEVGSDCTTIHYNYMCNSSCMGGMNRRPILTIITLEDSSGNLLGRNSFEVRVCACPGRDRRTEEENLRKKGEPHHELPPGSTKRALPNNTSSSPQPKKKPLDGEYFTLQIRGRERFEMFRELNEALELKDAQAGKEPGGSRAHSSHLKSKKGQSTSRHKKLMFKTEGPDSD
smiles,measurement,setting,value
COc1ccc(N2C(=O)C(=Cc3ccc([N+](=O)[O-])s3)SC2=S)cc1,"nuclei count, normalised","[1]; measured here: cell number at 24 h, Library stock concentration: 500 nM",117%
same,"nuclei count, normalised","[1]; measured here: cell number at 24 h, Library stock concentration: 1.5 uM",113%
same,"nuclei count, normalised","[1]; measured here: cell number at 24 h, Library stock concentration: 4.6 uM",108%
same,"nuclei count, normalised","[1]; measured here: cell number at 24 h, Library stock concentration: 13.7 uM",110%
same,"nuclei count, normalised","[1]; measured here: cell number at 24 h, Library stock concentration: 41 uM",105%
same,"nuclei count, normalised","[1]; measured here: cell number at 24 h, Library stock concentration: 123 uM",88.7%
same,"nuclei count, normalised","[1]; measured here: cell number at 24 h, Library stock concentration: 370 uM",69.2%
same,"nuclei count, normalised","[1]; measured here: cell number at 24 h, Library stock concentration: 1.111 mM",62.1%
same,"nuclei count, normalised","[1]; measured here: cell number at 24 h, Library stock concentration: 3.333 mM",48.5%
same,"nuclei count, normalised",[1]; [3],37.6%
same,"nuclei count, normalised","[1]; measured here: cell number at 48 h, Library stock concentration: 500 nM",110%
same,"nuclei count, normalised","[1]; measured here: cell number at 48 h, Library stock concentration: 1.5 uM",106%
same,"nuclei count, normalised","[1]; measured here: cell number at 48 h, Library stock concentration: 4.6 uM",107%
same,"nuclei count, normalised","[1]; measured here: cell number at 48 h, Library stock concentration: 13.7 uM",104%
same,"nuclei count, normalised","[1]; measured here: cell number at 48 h, Library stock concentration: 41 uM",108%
same,"nuclei count, normalised","[1]; measured here: cell number at 48 h, Library stock concentration: 123 uM",87.8%
same,"nuclei count, normalised","[1]; measured here: cell number at 48 h, Library stock concentration: 370 uM",59.1%
same,"nuclei count, normalised","[1]; measured here: cell number at 48 h, Library stock concentration: 1.111 mM",49.4%
same,"nuclei count, normalised","[1]; measured here: cell number at 48 h, Library stock concentration: 3.333 mM",31.9%
same,"nuclei count, normalised",[1]; [4],24.4%
same,"p53-positive nuclei, normalised",[2]; Library stock concentration: 500 nM,0.221% (inactive)
same,"p53-positive nuclei, normalised",[2]; Library stock concentration: 1.5 uM,0.0846% (inactive)
same,"p53-positive nuclei, normalised",[2]; Library stock concentration: 4.6 uM,0.192% (inactive)
same,"p53-positive nuclei, normalised",[2]; Library stock concentration: 13.7 uM,-0.0302% (inactive)
same,"p53-positive nuclei, normalised",[2]; Library stock concentration: 41 uM,0.353% (inactive)
same,"p53-positive nuclei, normalised",[2]; Library stock concentration: 123 uM,5.11% (inactive)
same,"p53-positive nuclei, normalised",[2]; Library stock concentration: 370 uM,28.8% (inactive)
same,"p53-positive nuclei, normalised",[2]; Library stock concentration: 1.111 mM,38.4% (inactive)
same,"p53-positive nuclei, normalised",[2]; Library stock concentration: 3.333 mM,79.8% (active)
same,"p53-positive nuclei, normalised",[2]; [5],117% (active)
same,"p53-positive nuclei, normalised","[2]; measured here: p53 positive nuclei at 24 h, Library stock concentration: 500 nM",-0.0612%
same,"p53-positive nuclei, normalised","[2]; measured here: p53 positive nuclei at 24 h, Library stock concentration: 1.5 uM",0.0572%
same,"p53-positive nuclei, normalised","[2]; measured here: p53 positive nuclei at 24 h, Library stock concentration: 4.6 uM",0.0046%
same,"p53-positive nuclei, normalised","[2]; measured here: p53 positive nuclei at 24 h, Library stock concentration: 13.7 uM",0.00591%
same,"p53-positive nuclei, normalised","[2]; measured here: p53 positive nuclei at 24 h, Library stock concentration: 41 uM",0.0741%
same,"p53-positive nuclei, normalised","[2]; measured here: p53 positive nuclei at 24 h, Library stock concentration: 123 uM",5.3%
same,"p53-positive nuclei, normalised","[2]; measured here: p53 positive nuclei at 24 h, Library stock concentration: 370 uM",28.7%
same,"p53-positive nuclei, normalised","[2]; measured here: p53 positive nuclei at 24 h, Library stock concentration: 1.111 mM",41.6%
same,"p53-positive nuclei, normalised","[2]; measured here: p53 positive nuclei at 24 h, Library stock concentration: 3.333 mM",85.9%
same,"p53-positive nuclei, normalised",[2]; [6],121%
O=C(O)c1ccc(C=C2SC(=S)N(c3cccc(C(F)(F)F)c3)C2=O)cc1,"nuclei count, normalised",[1]; [7],76.4%
same,"nuclei count, normalised",[1]; [8],78.4%
same,"p53-positive nuclei, normalised",[2]; [9],-0.0579% (inactive)
same,"p53-positive nuclei, normalised",[2]; [10],-0.316%
C/C=C/C(=O)O[C@H](COCCCCCCCCCCCCCCCC)COP(=O)([O-])OCC[N+](C)(C)C,"nuclei count, normalised",[1]; [11],91.3%
same,"nuclei count, normalised",[1]; [12],103%
same,"p53-positive nuclei, normalised",[2]; concentration not given here,-0.0567% (inactive)
same,"p53-positive nuclei, normalised",[2]; [13],0.0947%
CCCCCCCCCCCCCCCCCC(=O)OCC,"nuclei count, normalised",[1]; [11],111%
same,"nuclei count, normalised",[1]; [12],110%
same,"p53-positive nuclei, normalised",[2]; concentration not given here,-0.0271% (inactive)
same,"p53-positive nuclei, normalised",[2]; [13],-0.00774%
N=c1ccn2c(n1)OC1C(O)C(CO)OC12 (configuration not stated),"nuclei count, normalised",[1]; [7],61.4%
same,"nuclei count, normalised",[1]; [8],51.8%
same,"p53-positive nuclei, normalised",[2]; [9],0.1% (inactive)
same,"p53-positive nuclei, normalised",[2]; [10],-0.25%
Nc1cccc(OCc2ccccc2)c1,"nuclei count, normalised","[1]; measured here: cell number at 24 h, Library stock concentration: 46 uM",111%
same,"nuclei count, normalised","[1]; measured here: cell number at 24 h, Library stock concentration: 278 uM",109%
same,"nuclei count, normalised","[1]; measured here: cell number at 24 h, Library stock concentration: 1.67 mM",109%
same,"nuclei count, normalised",[1]; [3],99%
same,"nuclei count, normalised","[1]; measured here: cell number at 48 h, Library stock concentration: 46 uM",106%
same,"nuclei count, normalised","[1]; measured here: cell number at 48 h, Library stock concentration: 278 uM",111%
same,"nuclei count, normalised","[1]; measured here: cell number at 48 h, Library stock concentration: 1.67 mM",109%
same,"nuclei count, normalised",[1]; [4],103%
same,"p53-positive nuclei, normalised",[2]; Library stock concentration: 46 uM,-0.0623% (inactive)
same,"p53-positive nuclei, normalised",[2]; Library stock concentration: 278 uM,-0.108% (inactive)
same,"p53-positive nuclei, normalised",[2]; Library stock concentration: 1.67 mM,0.151% (inactive)
same,"p53-positive nuclei, normalised",[2]; [5],0.0982% (inactive)
same,"p53-positive nuclei, normalised","[2]; measured here: p53 positive nuclei at 24 h, Library stock concentration: 46 uM",-0.0998%
same,"p53-positive nuclei, normalised","[2]; measured here: p53 positive nuclei at 24 h, Library stock concentration: 278 uM",-0.155%
same,"p53-positive nuclei, normalised","[2]; measured here: p53 positive nuclei at 24 h, Library stock concentration: 1.67 mM",0.0148%
same,"p53-positive nuclei, normalised",[2]; [6],-0.152%
CN1CC[C@H](c2c(O)cc(O)c3c(=O)cc(-c4ccccc4Cl)oc23)C(O)C1 (some centres not stated),"nuclei count, normalised",[1]; [14],104%
same,"nuclei count, normalised",[1]; [15],38.3%
same,"nuclei count, normalised",[1]; [16],28.8%
same,"nuclei count, normalised",[1]; [7],19.7%
same,"nuclei count, normalised",[1]; [3],27.3%
same,"nuclei count, normalised",[1]; [17],113%
same,"nuclei count, normalised",[1]; [18],25.6%
same,"nuclei count, normalised",[1]; [19],21.8%
same,"nuclei count, normalised",[1]; [8],16%
same,"nuclei count, normalised",[1]; [4],20.2%
same,"p53-positive nuclei, normalised",[2]; [20],0.113% (inactive)
same,"p53-positive nuclei, normalised",[2]; [21],48.4% (inactive)
same,"p53-positive nuclei, normalised",[2]; [22],4.92% (inactive)
same,"p53-positive nuclei, normalised",[2]; [9],8.28% (inactive)
same,"p53-positive nuclei, normalised",[2]; [5],4.03% (inactive)
same,"p53-positive nuclei, normalised",[2]; [23],-0.107%
same,"p53-positive nuclei, normalised",[2]; [24],2.03%
same,"p53-positive nuclei, normalised",[2]; [25],0.196%
same,"p53-positive nuclei, normalised",[2]; [10],0.472%
same,"p53-positive nuclei, normalised",[2]; [6],0.419%
CN1CCC(c2c(O)cc(O)c3c(=O)cc(-c4ccccc4Cl)oc23)C1CO (configuration not stated),"nuclei count, normalised",[1]; [14],103%
same,"nuclei count, normalised",[1]; [15],85.7%
same,"nuclei count, normalised",[1]; [16],35.8%
same,"nuclei count, normalised",[1]; [7],33.3%
same,"nuclei count, normalised",[1]; [3],24.1%
same,"nuclei count, normalised",[1]; [17],106%
same,"nuclei count, normalised",[1]; [18],84.1%
same,"nuclei count, normalised",[1]; [19],23.2%
same,"nuclei count, normalised",[1]; [8],26.2%
same,"nuclei count, normalised",[1]; [4],17.3%
same,"p53-positive nuclei, normalised",[2]; [20],0.295% (inactive)
same,"p53-positive nuclei, normalised",[2]; [21],16% (inactive)
same,"p53-positive nuclei, normalised",[2]; [22],66% (active)
same,"p53-positive nuclei, normalised",[2]; [9],49.6% (inactive)
same,"p53-positive nuclei, normalised",[2]; [5],30.8% (inactive)
same,"p53-positive nuclei, normalised",[2]; [23],0.32%
same,"p53-positive nuclei, normalised",[2]; [24],6.89%
same,"p53-positive nuclei, normalised",[2]; [25],3.25%
same,"p53-positive nuclei, normalised",[2]; [10],3.39%
same,"p53-positive nuclei, normalised",[2]; [6],6.32%
